High-throughput results (PubChem)
Only some compounds are listed: those with a hit (about 0.59% of all), similar ones and a draw of the others.
Rv3671c protease – Rv3671c serine protease inhibitors, primary screen, biochemical, fluorescence polarization, M. tuberculosis H37Rv | P9WHR9 | 320,000 compounds, 0.048% hits | inhibition, % at 5.96 µM; in the data active = inhibition above about 38%;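 also: extracellular domain of Rv3671c used as enzyme; 0% = enzyme with DMSO and 100% = no enzyme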
Mtb hypoxia inh – PubChem AID 1159583; M. tuberculosis hypoxia-regulated fluorescent reporter, fluorescence; fluorescence inhibition, % (concentration not given with the values); 300,000 compounds, 0.1% hits; in the data active = fluorescence inhibition mostly above about 23%, no sharp cut-off; inactive = mostly below about 17%
UGM FP inh – M. tuberculosis UGM enzyme inhibitors, primary screen, biochemical, fluorescence polarization, single point. UDP-galactopyranose mutase (Mycobacterium tuberculosis (strain ATCC 25618 / H37Rv)), …. purified UGM, fluorescence polarization probe displacement. inhibition, % at 10 µM. 320,000 compounds, 0.06% hits; in the data active = inhibition above about 10%, passing the limit was not always enough
Target sequence (P9WIQ1 whole entry, looked up): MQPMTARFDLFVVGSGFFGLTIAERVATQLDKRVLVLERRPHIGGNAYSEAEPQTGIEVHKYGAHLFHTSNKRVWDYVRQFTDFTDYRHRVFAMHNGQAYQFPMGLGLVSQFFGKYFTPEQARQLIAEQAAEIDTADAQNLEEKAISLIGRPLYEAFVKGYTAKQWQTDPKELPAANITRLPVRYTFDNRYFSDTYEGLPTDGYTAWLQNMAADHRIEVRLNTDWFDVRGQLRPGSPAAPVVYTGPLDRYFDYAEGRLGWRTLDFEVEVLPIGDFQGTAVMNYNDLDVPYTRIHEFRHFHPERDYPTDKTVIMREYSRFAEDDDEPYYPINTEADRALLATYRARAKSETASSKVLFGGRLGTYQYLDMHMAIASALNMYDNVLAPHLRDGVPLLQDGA
Mtb betalactam – beta-lactam sensitization of Mtb H37Rv, H37Rv. M. tuberculosis H37Rv growth with meropenem, percent inhibition. inhibition, % at 25 µM. 330,000 compounds, 0.27% hits; call rule not given here;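 also: growth measured after seven days incubation then overnight dye step; 0% = bacteria only wells and 100% = bacteria with antibiotic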
VHR inh abs – VHR1 phosphatase inhibitors, primary screen, biochemical, absorbance, uHTS | recombinant VHR phosphatase, pNPP absorbance | inhibition, % at 13.3 µM | 290,000 compounds, 0.52% hits | AID 1654, 2009; in the data active = inhibition above about 50%
Starred values were filed as active, the others as inactive; / = not tested or not shown.

SMILES	Rv3671c protease	Mtb hypoxia inh	UGM FP inh	Mtb betalactam	VHR inh abs
CCOC(=O)Cc1csc(NC(=S)NC(=O)c2ccccc2C)n1	-1	3	1	-2	53*
CCOc1ccc(C(c2nnnn2C(C)(C)C)N2CCN(C(=O)c3ccco3)CC2)cc1 (stereo unspecified)	-11	9	0	0	59*
CCCc1cc(=O)oc2cc(OCC(=O)NCC(O)c3ccccc3)ccc12 (stereo unspecified)	-1	4	0	-11	53*
COc1ccc(C(=O)Nc2ccc(C(=O)O)cc2NC(=O)c2ccc(OC)cc2)cc1	/	-4	-2	7	-9
O=C(Nc1nnc(-c2ccc3c(c2)CCCC3)o1)C1COc2ccccc2O1 (stereo unspecified)	-1	-6	4	99	50*
Cc1cc2ncc(C(=O)Nc3ccccc3)c(C)n2n1	1	-10	3	-2	-23
Cc1cc(C)cc(OC(=O)CS(=O)c2ccc(C(F)(F)F)cc2[N+](=O)[O-])c1 (stereo unspecified)	-3	5	0	77	27
CC1(C(=O)N(CC(=O)NC2CCCC2)Cc2ccc(Cl)cc2)CC(=O)N=C2C=CC=CN21 (stereo unspecified)	0	9	-2	-5	52*
CC(=O)Nc1ccc(S(=O)(=O)NCC(=O)NNC(=O)COc2c(C)cccc2C)cc1	10	10	2	2	/
CC(=O)N1c2ccc(S(=O)(=O)N3CCCCC3)cc2CC1C(=O)NCc1ccccc1C (stereo unspecified)	-11	5	1	-2	52*
CSc1ncc(Cl)c(C(=O)NCc2cccnc2)n1	/	4	0	-3	52*
CCN1C(=O)/C(=C/C=C2/SCCN2C)SC1=S	-5	/	3	5	26
CCOCCCNC(=S)N1CCCN(c2nc3cc(C)c(C)cc3cc2C#N)CC1	-13	0	2	63	52*
Cc1cc(C)c2c(CC(=O)O)coc2c1	-2	4	4	5	2
COc1ccc(-c2nc(CS(=O)(=O)CC(=O)NCCCN3CCN(C)CC3)c(C)o2)cc1	-7	6	1	-4	57*
NC(=O)c1cc2c3ccccc3ccn2c1-c1ccccc1	0	20	6	73	64*
COc1ccccc1CCC(=O)OCC(=O)Nc1cc(C)nn1-c1ccccc1	-1	-1	1	3	/
CCCCCCCNC(=O)C1(CC2CC(c3cccc(Br)c3)=NO2)CCN(C(=O)C2CCCC2)CC1 (stereo unspecified)	-14	-4	0	-5	/
COc1ccc2nc(SCC(=O)NC3CCCCC3)[nH]c2c1	-2	9	-2	2	58*
CCc1ccc(C(C)=NNC(=O)c2ccc(-n3cnnn3)cc2)cc1	/	19*	/	/	/
CCOC(=O)C(CC)n1cnc2c(nnn2-c2cccc(OC)c2)c1=O (stereo unspecified)	-3	9	0	-9	53*
CC(NC(=O)C1CCN(c2nnc(-n3cccc3)s2)CC1)C12CC3CC(CC(C3)C1)C2 (stereo unspecified)	-5	11	1	57	-4
Cc1ccc(-n2nnc3c(=O)n(Cc4cc(C)ccc4C)cnc32)cc1	2	2	-1	-7	52*
CCCCNC(=S)NNc1c(Cl)cc(Cl)cc1Cl	5	4	0	3	51*
CN(C(=O)c1ccccc1Cl)c1ccccc1C(=O)NCc1ccccc1	0	6	3	-3	53*
SMILES	Rv3671c protease	Mtb hypoxia inh	UGM FP inh	Mtb betalactam	VHR inh abs
CC(=O)NCCNC(=O)c1ccc(CSc2nc3ccccc3s2)cc1	6	/	-2	14	60*
Nc1nc(SCC(=O)N2CCCc3ccccc32)n(-c2ccccc2)n1	-1	11	0	4	50*
O=C(NCCc1ccccc1)C1CC=CC2CCN(Cc3ccccc3)C(=O)C21 (stereo unspecified)	/	11	/	/	/
O=C(OCC(=O)C12CC3CC(CC(C3)C1)C2)c1ccc(CO)cc1	1	25*	-1	-2	/
CCn1cc(C(=O)NCCCOC)c(=O)c2cc(S(=O)(=O)N(C)C3CCCCC3)ccc21	2	/	-3	-3	8
CC(C)Oc1ccccc1C1CC(=O)Nc2c1c(=O)n(C)c(=O)n2C (stereo unspecified)	15	3	1	-2	59*
NC(=O)CSc1nnc(CNc2ccc(F)cc2)n1CC1CCCO1 (stereo unspecified)	-5	-2	4	-8	-21
O=[N+]([O-])c1ccc(-n2cnc3ccccc32)c([N+](=O)[O-])c1	-3	42*	-1	99	-15
CC(C)(C)c1cc[n+](-c2[nH]c(=O)sc2C=NNC([S-])=Nc2ccccc2)cc1	/	9	/	/	/
